PubChem BioAssay AID1159580 (chemical genetic matrix, 2015)
Where “and” joins values, the source holds several entries; their conditions need not be identical. Equal values may be shown once. Out of some 5,500 compounds screened, about 2,000 (36%) were called active. Not shown: some 18% with an inconclusive outcome. Cut-off read from the data, not from the text of the source: active = normalized growth mostly below about 0.91 (no sharp cut-off); inconclusive = no clear call, values can overlap the other calls; inactive = mostly above about 0.92. Some of the results follow.

Assay: chemical genetic growth profiling, strain panel (AID 1159580);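 note: tested at 20 µM; growth read once vehicle control cultures reached saturation at 30 °C; 1 = growth at the plate median or of vehicle wells; lower values mean less growth of the strain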
Conditions: S. cerevisiae deletion strains, growth OD

Measured: normalized growth

CCNC(=O)CC[C@H](N)C(=O)O
inactive: locus YAL021C, strain ccr4, hits give low values 0.995 | locus YAL026C, strain drs2, hits give low values 1 | locus YAL030W, strain snc1, hits give low values 0.998 | locus YBL061C, strain skt5, hits give low values 0.993 | locus YBR009C, strain hhf1, hits give low values 1.02 | locus YBR021W, strain FUR4, hits give low values 1.03 | locus YBR023C, strain chs3, hits give low values 0.993 | locus YBR171W, strain sec66, hits give low values 1 | locus YBR229C, strain ROT2, hits give low values 0.991 | locus YBR231C, strain swc5, hits give low values 0.997 | locus YBR279W, strain paf1, hits give low values 1 | locus YCL011C, strain gbp2, hits give low values 1 | locus YCL016C, strain dcc1, hits give low values 0.996 | locus YCL029C, strain bik1, hits give low values 0.988 | locus YCL061C, strain MRC1, hits give low values 1 | locus YCL069W, strain vba3, hits give low values 1.01 | locus YCR088W, strain abp1, hits give low values 1 | locus YDL005C, strain med2, hits give low values 0.986 | locus YDL035C, strain GPR1, hits give low values 1.04 | locus YDL040C, strain nat1, hits give low values 0.998 | locus YDL074C, strain BRE1, hits give low values 1.02 | locus YDL101C, strain DUN1, hits give low values 0.965 | locus YDL134C, strain PPH21, hits give low values 1.01 | locus YDL185W, strain tfp1, hits give low values 0.996 | locus YDL192W, strain arf1, hits give low values 1 | locus YDR001C, strain nth1, hits give low values 0.997 | locus YDR069C, strain doa4, hits give low values 1.03 | locus YDR101C, strain arx1, hits give low values 1 | locus YDR137W, strain rgp1, hits give low values 1.01 | locus YDR159W, strain sac3, hits give low values 0.992 | locus YDR162C, strain NBP2, hits give low values 1.03 | locus YDR195W, strain ref2 0.994 | locus YDR297W, strain sur2, hits give low values 0.99 | locus YDR318W, strain mcm21, hits give low values 0.999 | locus YDR334W, strain swr1, hits give low values 1 | locus YDR335W, strain msn5, hits give low values 1 | locus YDR388W, hits give low values 1 | locus YDR392W, strain spt3, hits give low values 0.991 | locus YDR502C, strain sam2, hits give low values 0.999 | locus YEL003W, strain gim4, hits give low values 1.01 | locus YEL037C, strain rad23, hits give low values 0.996 | locus YEL061C, strain CIN8 (second series), hits give low values 1 | locus YEL061C, strain CIN8, hits give low values 0.999 | locus YER015W, strain faa2, hits give low values 1.01 | locus YER016W, strain bim1, hits give low values 0.991 | locus YER110C, hits give low values 0.981 | locus YER111C, strain swi4, hits give low values 1 | locus YER155C, strain BEM2 (second series), hits give low values 0.99 | locus YER155C, strain BEM2, hits give low values 0.974 | locus YER167W, strain BCK2, hits give low values 0.995 | locus YFR010W, strain ubp6, hits give low values 1 | locus YGL078C, strain dbp3, hits give low values 0.988 | locus YGL086W, strain mad1, hits give low values 1 | locus YGL167C, strain pmr1, hits give low values 0.997 | locus YGL173C, strain kem1, hits give low values 0.996 | locus YGL227W, strain vid30, hits give low values 0.992 | locus YGL240W, strain doc1, hits give low values 1 | locus YGL248W, strain PDE1, hits give low values 1 | locus YGL253W, strain hxk2, hits give low values 1 | locus YGR135W, strain pre9, hits give low values 1.01 | locus YGR252W, strain gcn5, hits give low values 1.04 | locus YHR013C, strain ard1, hits give low values 0.987 | locus YHR027C, strain rpn1, hits give low values 1.01 | locus YHR030C, strain SLT2, hits give low values 0.999 and 1.01 | locus YHR079C, strain IRE1 (second series), hits give low values 0.997 | locus YHR079C, strain IRE1, hits give low values 1.04 | locus YHR094C, strain hxt1, hits give low values 0.989 | locus YHR129C, strain ARP1, hits give low values 0.995 | locus YHR142W, strain chs7, hits give low values 1.01 | locus YHR200W, strain rpn10, hits give low values 0.994 | locus YIL066C, strain RNR3, hits give low values 1.04 | locus YIL073C, strain SPO22, hits give low values 0.979 | locus YIL125W, strain kgd1, hits give low values 0.995 | locus YIR030C, strain dcg1, hits give low values 0.994 | locus YJL092W, strain hpr5, hits give low values 0.993 | locus YJL095W, strain BCK1 (second series), hits give low values 0.99 | locus YJL095W, strain BCK1, hits give low values 1 and 1.04 | locus YJL115W, strain asf1, hits give low values 0.999 | locus YJL129C, strain trk1, hits give low values 0.999 | locus YJL134W, strain LCB3, hits give low values 0.998 | locus YJL154C, strain vps35, hits give low values 1 | locus YJL164C, strain tpk1, hits give low values 1.01 | locus YJL166W, strain qcr8, hits give low values 1 | locus YJL168C, strain set2, hits give low values 0.991 | locus YJL187C, strain SWE1 (second series), hits give low values 0.996 | locus YJR043C, strain POL32, hits give low values 1.05 | locus YJR066W, strain TOR1, hits give low values 0.958 | locus YJR075W, strain HOC1, hits give low values 0.995 | locus YKL009W, strain mrt4, hits give low values 0.986 | locus YKL068W, hits give low values 0.987 | locus YKL085W, strain MDH1 (second series), hits give low values 1.02 | locus YKL085W, strain MDH1, hits give low values 1.02 | locus YKL160W, strain elf1, hits give low values 0.999 | locus YKR001C, strain vps1, hits give low values 1 | locus YKR026C, strain gcn3, hits give low values 1 | locus YKR091W, strain srl3, hits give low values 1 | locus YLL001W, strain dnm1, hits give low values 0.997 | locus YLL026W, hits give low values 0.993 | locus YLL041C, strain sdh2, hits give low values 1 | locus YLR027C, strain aat2, hits give low values 0.997 | locus YLR039C, strain RIC1, hits give low values 1.03 | locus YLR058C, strain SHM2, hits give low values 0.998 | locus YLR102C, strain apc9, hits give low values 0.987 | locus YLR113W, strain HOG1, hits give low values 1.02 | locus YLR221C, strain rsa3, hits give low values 1.01 | locus YLR258W, strain gsy2, hits give low values 0.994 | locus YLR262C, strain YPT6 (second series), hits give low values 0.984 | locus YLR262C, strain YPT6, hits give low values 1.04 | locus YLR268W, strain sec22, hits give low values 0.986 | locus YLR320W, strain mms22, hits give low values 0.999 | locus YLR330W, strain CHS5, hits give low values 1.01 | locus YLR342W, strain FKS1 (second series), hits give low values 1.03 | locus YLR342W, strain FKS1, hits give low values 1.02 | locus YLR357W, strain rsc2, hits give low values 0.962 | locus YLR370C, strain arc18, hits give low values 1 | locus YLR371W, strain rom2, hits give low values 0.989 | locus YLR384C, strain iki3, hits give low values 0.982 | locus YLR418C, strain cdc73, hits give low values 1.02 | locus YML016C, strain PPZ1, hits give low values 0.993 | locus YML032C, strain rad52, hits give low values 1.01 | locus YML120C, strain ndi1, hits give low values 1 | locus YML124C, strain tub3, hits give low values 0.996 | locus YMR058W, strain fet3, hits give low values 0.999 | locus YMR078C, strain ctf18, hits give low values 0.996 | locus YMR125W, strain sto1, hits give low values 0.996 | locus YMR129W, hits give low values 0.991 | locus YMR205C, strain PFK2, hits give low values 1.01 | locus YMR223W, strain ubp8, hits give low values 1.01 | locus YMR231W, strain pep5, hits give low values 1 | locus YMR263W, strain SAP30, hits give low values 0.989 | locus YMR307W, strain GAS1, hits give low values 1.06 | locus YNL067W, strain RPL9B, hits give low values 0.984 | locus YNL071W, strain lat1, hits give low values 1 | locus YNL183C, strain NPR1, hits give low values 0.953 | locus YNL209W, strain ssb2, hits give low values 1.01 | locus YNL233W, strain BNI4, hits give low values 1.01 | locus YNL248C, strain rpa49, hits give low values 1 | locus YNL250W, strain rad50, hits give low values 0.975 | locus YNL271C, strain bni1, hits give low values 0.999 | locus YNL298W, strain CLA4, hits give low values 0.995 | locus YNL307C, strain MCK1, hits give low values 0.992 | locus YNL322C, strain KRE1 (second series), hits give low values 0.979 | locus YNR049C, strain mso1, hits give low values 0.984 | locus YNR052C, strain pop2, hits give low values 0.998 | locus YOL006C, strain TOP1, hits give low values 1.07 | locus YOL012C, strain htz1 1.05 | locus YOL147C, strain pex11, hits give low values 0.998 | locus YOR001W, strain rrp6, hits give low values 1 | locus YOR061W, strain CKA2, hits give low values 1 | locus YOR069W, strain VPS5, hits give low values 0.988 | locus YOR070C, strain gyp1, hits give low values 1.01 | locus YOR080W, strain dia2, hits give low values 0.99 | locus YOR083W, strain WHI5, hits give low values 0.998 | locus YOR106W, strain vam3, hits give low values 1.01 | locus YOR136W, strain idh2, hits give low values 0.983 | locus YOR144C, strain elg1, hits give low values 0.995 | locus YOR184W, strain ser1, hits give low values 1 | locus YOR231W, strain MKK1, hits give low values 1.02 | locus YOR265W, strain rbl2, hits give low values 0.991 | locus YOR270C, strain vph1, hits give low values 1.04 | locus YOR290C, strain snf2, hits give low values 1 | locus YOR316C, strain cot1, hits give low values 0.99 | locus YPL051W, strain arl3, hits give low values 0.996 | locus YPL055C, strain LGE1, hits give low values 1.03 | locus YPL078C, strain atp4, hits give low values 0.991 | locus YPL106C, strain sse1, hits give low values 0.984 | locus YPL240C, strain hsp82, hits give low values 1.01 | locus YPL256C, strain CLN2, hits give low values 1.01 | locus YPR119W, strain clb2, hits give low values 1.01 | locus YPR141C, strain kar3, hits give low values 0.985 | locus YPR163C, strain tif3, hits give low values 0.995 | locus YPR167C, strain met16, hits give low values 0.998 | strain wtn01, hits give low values 0.989
